We go through 33 molecules from ChEMBL document CHEMBL4513146, “CO-ADD screening of Karazin Kharkiv National University (Ukraine) compounds”.

For one test, the system named is Staphylococcus aureus. The following applies: Concentration 32 ug.mL-1;; ASSAY_TEST Inhibition of Bacterial Growth; detection method Absorption (OD600); MEDIA CAMHB; plate type 384well; NBS; CORNING #3640; time 18 hr.
The subject of another test is Escherichia coli. The following applies: Concentration 32 ug.mL-1;; ASSAY_TEST Inhibition of Bacterial Growth; detection method Absorption (OD600); MEDIA CAMHB; plate type 384well; NBS; CORNING #3640; time 18 hr.

Potency and affinity values are given separately.

As usually defined, the Inhibition is the drop in the measured response relative to a control, in per cent. With `Cc1cc(C)cc(Nc2nc(C)cc3nn(CC(=O)Nc4ccccc4)c(=O)n23)c1`, the values for the Inhibition in the test with Staphylococcus aureus and in the test with Escherichia coli were 4.32% and -6.45%, respectively.
The corresponding values for `COc1ccc(OC)c(NC(=O)Cn2nc3c4cc(-c5ccc(C)c(C)c5)nn4ccn3c2=O)c1` are 0.06% and -4.32%.
The corresponding values for `O=C(CSc1nnc2c(=O)n(-c3cccc(F)c3)ccn12)NCCc1ccccc1` are -2.66% and -10.98%.
The corresponding values for `CSc1cccc(NC(=O)Cn2nc3c(Oc4cc(C)cc(C)c4)nccn3c2=O)c1` are 3.38% and -5.29%.
`COC(=O)c1ccccc1NC(=O)CSc1nc2ccccc2n2c(C(C)C)nnc12`: the Inhibition in the test on Staphylococcus aureus is on record as 10.06%; with Escherichia coli, -3.26%.
As for `Cc1ccccc1Oc1nccn2c(=O)n(CC(=O)Nc3ccc(C(C)C)cc3)nc12`, the Inhibition with Staphylococcus aureus was -1.76%; in the test with Escherichia coli, -10.99%.
The corresponding values for `COc1ccc(C)cc1NC(=O)Cn1nc2c3cc(-c4ccc(Cl)cc4)nn3ccn2c1=O` are 8.09% and 3.41%.
The corresponding values for `COc1cc(NC(=O)Cn2nc3c4c5c(sc4ncn3c2=O)CCCC5)cc(OC)c1OC` are 7.91% and -3.63%.
The corresponding values for `Cc1nnc2c(S(=O)(=O)N(Cc3ccc(F)cc3)c3ccc(Cl)cc3)cccn12` are 5.21% and -5.38%.
On to `COc1cc(NC(=O)Cn2nc3ccc(SCc4ccc(Cl)cc4)nn3c2=O)cc(OC)c1`, for which the results for the Inhibition in the test on Staphylococcus aureus and in the test on Escherichia coli were -3.52% and -10.62%, respectively.
The corresponding values for `COc1cccc(-n2ccn3c(SCC#N)nnc3c2=O)c1` are 16.24% and 0.96%.
The corresponding values for `Cc1cccc(CN(c2ccc(F)cc2)S(=O)(=O)c2ccc3nnc(C)n3c2)c1` are 5.07% and -8.57%.
The corresponding values for `COc1ccc(NC(=O)CSc2nnc3c(=O)n(-c4cccc(F)c4)ccn23)cc1OC` are 3.1% and -11.05%.
For the molecule `Cc1cccc(CN(c2cccc(Cl)c2)S(=O)(=O)c2cccn3c(C)nnc23)c1`, the figures for the Inhibition in the test with Staphylococcus aureus and in the test on Escherichia coli were 9.05% and -5.75%, respectively.
The corresponding values for `COc1cccc(CN(c2cc(F)cc(F)c2)S(=O)(=O)c2ccc3nnc(C)n3c2)c1` are 7.94% and -9.84%.
The corresponding values for `COc1cccc(-c2nc(CSc3nc4ccccc4n4c(C)nnc34)c(C)o2)c1OC` are 2.75% and -2.95%.
For the molecule `O=C(Cn1nc2nc(Nc3ccc(F)cc3)ccn2c1=O)Nc1cc(F)ccc1F`, the Inhibition with Staphylococcus aureus was 11.9%; in the test with Escherichia coli, -2.67%.
The corresponding values for `O=C(Cn1nc2c3cc(-c4ccc(Cl)cc4)nn3ccn2c1=O)N1CCN(c2ccccc2)CC1` are 8.68% and -1.74%.
As for `Cc1nc(-c2ccccc2)cc2nn(CC(=O)Nc3ccc4c(c3)OCO4)c(=O)n12`, the figures for the Inhibition in the test with Staphylococcus aureus and with Escherichia coli were 14.7% and -4.44%, respectively.
The corresponding values for `O=C(CSc1nnc2c3cc(-c4ccccc4)nn3ccn12)Nc1cccc(Br)c1` are 9.78% and 2.01%.
The corresponding values for `Cc1ccccc1Cn1nc2ccc(-c3ccccc3)nn2c1=O` are 10.41% and 1.97%.
The corresponding values for `Cc1cc(C)c(NC(=O)Cn2nc3ccc(SC4CCCCC4)nn3c2=O)c(C)c1` are 7.62% and -6.45%.
Consider `Cc1ccc(CNC(=O)CSc2nnc3c4cc(-c5ccc(F)cc5)nn4ccn23)cc1`, for which the Inhibition in the test on Staphylococcus aureus is given as 12.38%; with Escherichia coli, -2.28%.
The corresponding values for `COc1ccc(NC(=O)Cn2nc3c(Sc4ccccc4)nccn3c2=O)cc1OC` are -8.9% and -5.11%.
The corresponding values for `COc1cc(NC(=O)CSc2nnc3c(=O)n(-c4cccc(OC)c4)ccn23)cc(OC)c1` are 2.57% and -9.3%.
In the case of `Cc1ccc(NC(=O)Cn2nc3c(Sc4ccccc4)nccn3c2=O)c(C)c1`, the figures for the Inhibition with Staphylococcus aureus and in the test with Escherichia coli were 5.22% and -4.74%, respectively.
With `Cc1cccc(NC(=O)Cn2c(=O)c3nnc(C(C)C)n3c3ccccc32)c1`, the Inhibition is given as 1.06% in the test on Staphylococcus aureus and -8.16% with Escherichia coli.
The corresponding values for `COc1cc(NC(=O)Cn2nc3c(N4CCCC(C)C4)nccn3c2=O)cc(OC)c1` (stereo unspecified) are -12.69% and -14.56%.
The corresponding values for `O=C(Cn1nc2c3sccc3ncn2c1=O)Nc1ccc2c(c1)OCO2` are -1.71% and -14.29%.
The corresponding values for `Cc1ccc(Sc2nccn3c(=O)n(CC(=O)Nc4ccc(C)cc4Br)nc23)c(C)c1` are 8.09% and -4.19%.
Turning to `Cc1cccc(Sc2nccn3c(=O)n(CC(=O)N4CCN(c5ccccc5)CC4)nc23)c1`, the Inhibition is on record as 12.14% in the test with Staphylococcus aureus and -10.39% in the test on Escherichia coli.
Consider `Cc1ccc(NC(=O)Cn2nc3c(SCc4ccc(Cl)cc4)nccn3c2=O)c(C)c1`, for which the Inhibition in the test on Staphylococcus aureus is given as 10.91%; in the test with Escherichia coli, -3.69%.
The corresponding values for `Cc1cc(C)cc(N(Cc2ccc(Cl)cc2)S(=O)(=O)c2cccn3c(C)nnc23)c1` are 9.89% and -11.68%.
